Measured values from the supplement of paper PMC10849652.
Of roughly 8,800 targets only a part is listed; those with a hit were picked by preference. About 0.5% of all pairs of compound and target were hits.

Columns and labels:
Test in all cases: log2 fold change, soluble protein after heating vs DMSO (PISA); higher = thermal stabilisation; K562 lysate, 10 uM; active = over 0.2 and 3.5 SD of the protein, either way, in both replicates (recomputed)
erlotinib = compound: C#Cc1cccc(Nc2ncnc3cc(OCCOC)c(OCCOC)cc23)c1 [erlotinib]
Procedure, shortened: (§1)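 Values give the log-two fold change in thermal stability against solvent controls, from duplicates. Crude K562 extract at 1 mg/mL protein, made by dounce homogenisation in PBS pH 7.4 with 1 mM MgCl2, was treated with 10 μM compound for 30 min. After 3 min heating across 48°C-58°C, aliquots were pooled, adjusted to 0.5% NP-40 at 4°C and centrifuged at 21,000xg for 90 min. The supernatant was measured by TMTpro 16plex LC-MS/MS with channel sums equalised.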

[1] = compound: C/C(=N\NC(=O)C1=CC(=CC=C1)S(=O)(=O)N2CCOCC2)/C3=C(C=CC(=C3)Cl)O
Procedure, shortened: as §1

[2] = compound: C1=CC(=CC=C1C2=NC3=C(N2)C=C(C=C3)C(=O)N)OC4=CC=C(C=C4)Cl
Procedure, shortened: as §1

[3] = compound: C1=CC2=C(C=CC(=C2)/C=C\3/C(=O)NC(=NCC4=CC=CS4)S3)N=C1
Procedure, shortened: as §1

[4] = compound: C1=CC2=NC=CN=C2C=C1/C=C/3\C(=O)NC(=O)S3
Procedure, shortened: as §1

[5] = compound: C1=CC=C(C=C1)C2=NC(=C(N2)C3=CC=NC=C3)C4=CC(=C(C=C4)Cl)O
Procedure, shortened: as §1

[6] = compound: C1=CC=C2C(=C1)C3=NNC4=CC=CC(=C43)C2=O
Procedure, shortened: as §1

[7] = compound: C1CCN(C1)C(=O)NC2=CC=CC(=C2)NC3=NC=C(C(=N3)NCCC4=CN=CN4)Br
Procedure, shortened: as §1

[8] = compound: C1CN(CCC1(CC2=CC=C(C=C2)Cl)N)C3=NC=NC4=C3C=CN4
Procedure, shortened: as §1

IRAK-1-4 Inhibitor I = compound: C1COCCN1CCN2C3=CC=CC=C3N=C2NC(=O)C4=CC(=CC=C4)[N+](=O)[O-] [IRAK-1-4 Inhibitor I]
Procedure, shortened: as §1

ibrutinib = compound: C=CC(=O)N1CCC[C@@H](n2nc(-c3ccc(Oc4ccccc4)cc3)c3c(N)ncnc32)C1 [ibrutinib]
Procedure, shortened: as §1

[9] = compound: CC(=O)c1cnc2ccc(-c3cc(Cl)c(O)c(Cl)c3)nc2c1N[C@H]1CC[C@H](CN(C)C)CC1
Procedure, shortened: as §1

ralimetinib = compound: CC(C)(C)Cn1c(N)nc2ccc(-c3[nH]c(C(C)(C)C)nc3-c3ccc(F)cc3)nc21 [ralimetinib]
Procedure, shortened: as §1

[10] = compound: CC(C)(O)CC(=O)NCCn1ccc2ncnc(Nc3ccc(Oc4cccc(C(F)(F)F)c4)c(Cl)c3)c21
Procedure, shortened: as §1

[11] = compound: CC(C)C1=C2N=C(C=C(N2N=C1)NCC3=CC=CC=C3)NCCCCCCN
Procedure, shortened: as §1

[12] = compound: CC1=C(C(CC(=O)N1)C2=CC=C(C=C2)C(F)(F)F)C(=O)NC3=C(C=C4C(=C3)C=NN4)F
Procedure, shortened: as §1

[13] = compound: CC1=C(C2=C(C=C1)C(=O)C3=CC=CC=C3N2CCCN)C
Procedure, shortened: as §1

[14] = compound: CC1=C(C=C(C=C1)NC(=O)C2=CC(=CC=C2)C(C)(C)C#N)NC3=CC4=C(C=C3)N=CN(C4=O)C
Procedure, shortened: as §1

[15] = compound: CC1=C(C=C(C=C1)NC(=O)C2=CC(=CC=C2)N(C)C)NC(=O)C3=CC=C(C=C3)O
Procedure, shortened: as §1

[16] = compound: CC1=CC=C(C=C1)SC2=C3C=C(SC3=CN=C2)C(=O)N
Procedure, shortened: as §1

Measured: log2 fold change

GART (UniProt P22102)
inactive: erlotinib -0.007 | [1] 0.022 | [2] -0.025 | [3] -0.013 | [4] 0.016 | [5] 0.015 | [6] -0.011 | [7] -0.001 | [8] -0.003 | IRAK-1-4 Inhibitor I 0.005 | ibrutinib 0.007 | [9] 0.009 | ralimetinib 0.01 | [10] 0.036 | [11] 0.013 | [12] -0.014 | [13] 0.009 | [14] -0.027 | [15] -0.006 | [16] 0.021

FBXO30 (UniProt Q8TB52)
inactive: erlotinib 0.006 | [1] -0.064 | [2] -0.031 | [3] 0.014 | [4] -0.038 | [5] -0.008 | [6] 0.042 | [7] -0.014 | [8] -0.007 | IRAK-1-4 Inhibitor I -0.018 | ibrutinib 0.022 | [9] -0.007 | ralimetinib 0.057 | [10] 0.046 | [11] -0.009 | [12] -0.003 | [13] 0.013 | [14] 0.016 | [15] 0.006 | [16] 0.016

EGLN1 (UniProt Q9GZT9)
inactive: erlotinib 0.006 | [1] 0.016 | [2] 0.034 | [3] 0.028 | [4] -0.027 | [5] 0.006 | [6] -0.005 | [7] 0.015 | [8] -0.019 | IRAK-1-4 Inhibitor I -0.021 | ibrutinib -0.041 | [9] 0.007 | ralimetinib 0.01 | [10] 0.072 | [11] 0.029 | [12] 0.013 | [13] -0.029 | [14] 0.013 | [15] 0.029 | [16] 0.038

DYNC1I2 isoform 5 (UniProt Q13409)
UniProt Q13409, sequence (Q13409 whole entry, looked up): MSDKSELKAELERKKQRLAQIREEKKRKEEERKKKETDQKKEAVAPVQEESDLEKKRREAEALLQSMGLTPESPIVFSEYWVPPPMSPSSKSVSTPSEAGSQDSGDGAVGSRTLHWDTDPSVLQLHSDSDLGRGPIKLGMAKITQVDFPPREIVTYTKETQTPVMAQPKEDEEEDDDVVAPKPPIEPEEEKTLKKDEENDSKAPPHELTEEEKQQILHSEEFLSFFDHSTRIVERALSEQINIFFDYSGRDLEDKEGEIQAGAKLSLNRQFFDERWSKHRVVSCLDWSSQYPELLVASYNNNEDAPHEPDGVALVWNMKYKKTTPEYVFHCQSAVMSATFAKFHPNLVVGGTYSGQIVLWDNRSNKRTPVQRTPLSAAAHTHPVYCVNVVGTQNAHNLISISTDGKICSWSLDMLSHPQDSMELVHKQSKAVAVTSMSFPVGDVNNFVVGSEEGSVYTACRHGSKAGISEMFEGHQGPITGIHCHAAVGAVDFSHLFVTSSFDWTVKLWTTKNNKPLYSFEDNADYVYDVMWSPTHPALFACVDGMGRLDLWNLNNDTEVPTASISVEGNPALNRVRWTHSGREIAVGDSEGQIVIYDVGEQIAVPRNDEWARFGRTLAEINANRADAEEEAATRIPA
inactive: erlotinib -0.005 | [1] 0.001 | [2] -0.001 | [3] 0.009 | [4] 0 | [5] 0.009 | [6] 0.019 | [7] -0.007 | [8] 0.016 | IRAK-1-4 Inhibitor I 0.018 | ibrutinib 0.022 | [9] -0.021 | ralimetinib 0 | [10] -0.014 | [11] 0.004 | [12] 0.012 | [13] -0.007 | [14] -0.012 | [15] 0.008 | [16] -0.003

ENO2 (UniProt P09104)
UniProt P09104, sequence (P09104 whole entry, looked up): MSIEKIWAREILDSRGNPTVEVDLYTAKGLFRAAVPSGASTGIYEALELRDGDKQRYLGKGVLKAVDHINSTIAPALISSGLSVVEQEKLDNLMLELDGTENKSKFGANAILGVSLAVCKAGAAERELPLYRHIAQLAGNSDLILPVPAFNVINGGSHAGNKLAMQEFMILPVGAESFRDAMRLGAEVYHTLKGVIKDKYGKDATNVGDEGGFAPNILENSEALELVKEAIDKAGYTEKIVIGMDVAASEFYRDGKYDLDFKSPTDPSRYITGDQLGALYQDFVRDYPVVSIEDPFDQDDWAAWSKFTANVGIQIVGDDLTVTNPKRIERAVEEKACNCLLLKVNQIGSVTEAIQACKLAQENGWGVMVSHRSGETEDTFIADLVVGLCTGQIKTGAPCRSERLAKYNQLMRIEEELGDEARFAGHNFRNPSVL
inactive: erlotinib 0.013 | [1] 0.013 | [2] 0.03 | [3] -0.037 | [4] 0.056 | [5] -0.091 | [6] 0.024 | [7] 0.005 | [8] -0.02 | IRAK-1-4 Inhibitor I -0.036 | ibrutinib -0.008 | [9] -0.014 | ralimetinib 0.031 | [10] -0.051 | [11] -0.007 | [12] -0.013 | [13] -0.029 | [14] 0.035 | [15] 0.032 | [16] 0.011

EIF2AK2 (UniProt P19525)
UniProt P19525, sequence (P19525 whole entry, looked up): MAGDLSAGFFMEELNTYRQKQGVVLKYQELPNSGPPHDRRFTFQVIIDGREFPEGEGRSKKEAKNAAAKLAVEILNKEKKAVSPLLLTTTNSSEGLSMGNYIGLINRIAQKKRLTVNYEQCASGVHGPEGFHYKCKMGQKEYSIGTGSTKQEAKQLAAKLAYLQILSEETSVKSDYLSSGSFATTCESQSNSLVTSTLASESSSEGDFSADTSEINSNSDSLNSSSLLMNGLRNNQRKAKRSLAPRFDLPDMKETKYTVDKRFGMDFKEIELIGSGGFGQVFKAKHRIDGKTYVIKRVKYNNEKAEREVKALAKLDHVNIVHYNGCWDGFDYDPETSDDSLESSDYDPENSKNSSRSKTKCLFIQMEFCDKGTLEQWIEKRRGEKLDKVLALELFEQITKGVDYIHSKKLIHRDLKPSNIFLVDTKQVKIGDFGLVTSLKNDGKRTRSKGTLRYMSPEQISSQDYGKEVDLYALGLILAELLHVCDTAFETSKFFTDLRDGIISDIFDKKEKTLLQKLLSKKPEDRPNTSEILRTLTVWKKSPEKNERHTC
inactive: erlotinib 0.02 | [1] 0.011 | [2] -0.055 | [3] -0.072 | [4] 0.003 | [5] 0.005 | [6] -0.039 | [7] -0.013 | [8] 0.016 | IRAK-1-4 Inhibitor I -0.011 | ibrutinib 0.014 | [9] 0.015 | ralimetinib -0.025 | [10] 0.035 | [11] -0.009 | [12] 0.015 | [13] -0.008 | [14] -0.015 | [15] -0.019 | [16] -0.03

DTYMK (UniProt P23919)
UniProt P23919, sequence (P23919 whole entry, looked up): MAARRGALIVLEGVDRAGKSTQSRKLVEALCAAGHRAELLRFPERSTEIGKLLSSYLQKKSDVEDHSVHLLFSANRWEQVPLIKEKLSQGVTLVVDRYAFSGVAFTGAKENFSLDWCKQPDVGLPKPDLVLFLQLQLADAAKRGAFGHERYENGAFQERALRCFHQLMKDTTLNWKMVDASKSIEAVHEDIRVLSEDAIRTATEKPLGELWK
inactive: erlotinib -0.013 | [1] 0.025 | [2] 0.01 | [3] -0.017 | [4] 0.024 | [5] -0.016 | [6] 0.004 | [7] 0.01 | [8] -0.027 | IRAK-1-4 Inhibitor I -0.028 | ibrutinib 0.027 | [9] -0.018 | ralimetinib 0.049 | [10] -0.015 | [11] 0.023 | [12] -0.035 | [13] -0.005 | [14] -0.017 | [15] 0.038 | [16] -0.002

FECH isoform 2 (UniProt P22830)
inactive: erlotinib 0.101 | [1] 0.062 | [2] -0.321 | [3] 0.42 | [4] -0.014 | [5] 0.354 | [6] 0.673 | [7] 0.183 | [8] -0.009 | IRAK-1-4 Inhibitor I 0.644 | ibrutinib 0.091 | [9] 0.104 | ralimetinib -0.034 | [10] 0.504 | [11] 0.327 | [12] -0.263 | [13] 0.287 | [14] 0.748 | [15] 0.028
active: [16] -1.11

EWSR1 isoform 5 (UniProt Q01844)
inactive: erlotinib -0.135 | [1] -0.037 | [2] -0.1 | [3] 0.012 | [4] 0.015 | [5] 0.037 | [6] 0.015 | [7] -0.009 | [8] -0.028 | IRAK-1-4 Inhibitor I 0.018 | ibrutinib -0.016 | [9] -0.026 | ralimetinib -0.017 | [10] -0.011 | [11] 0.038 | [12] -0.012 | [13] 0.016 | [14] -0.023 | [15] -0.033 | [16] 0

GATAD2A isoform 3 (UniProt Q86YP4)
UniProt Q86YP4, sequence (Q86YP4 whole entry, looked up): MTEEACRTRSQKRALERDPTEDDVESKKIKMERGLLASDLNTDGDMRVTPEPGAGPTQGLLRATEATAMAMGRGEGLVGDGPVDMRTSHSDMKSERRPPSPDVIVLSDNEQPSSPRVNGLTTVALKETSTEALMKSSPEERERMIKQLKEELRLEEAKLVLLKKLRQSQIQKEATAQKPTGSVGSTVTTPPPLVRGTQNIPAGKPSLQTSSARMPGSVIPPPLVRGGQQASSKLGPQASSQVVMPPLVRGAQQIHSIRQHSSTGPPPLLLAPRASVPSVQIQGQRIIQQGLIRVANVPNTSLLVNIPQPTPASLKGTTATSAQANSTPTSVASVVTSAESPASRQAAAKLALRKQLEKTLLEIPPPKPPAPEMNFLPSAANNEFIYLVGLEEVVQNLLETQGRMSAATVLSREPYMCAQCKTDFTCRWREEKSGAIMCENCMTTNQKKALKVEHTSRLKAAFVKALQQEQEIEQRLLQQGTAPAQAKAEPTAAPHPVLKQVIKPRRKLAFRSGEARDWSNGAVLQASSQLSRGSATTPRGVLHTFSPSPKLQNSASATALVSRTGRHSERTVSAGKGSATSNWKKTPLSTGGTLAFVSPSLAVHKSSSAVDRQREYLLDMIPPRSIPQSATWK
inactive: erlotinib 0.012 | [1] -0.124 | [2] -0.003 | [3] -0.034 | [4] 0.003 | [5] -0.002 | [6] -0.035 | [7] -0.037 | [8] 0.034 | IRAK-1-4 Inhibitor I -0.016 | ibrutinib 0.017 | [9] 0.008 | ralimetinib 0.023 | [10] 0.01 | [11] 0.012 | [12] -0.004 | [13] 0.005 | [14] 0.01 | [15] 0.016 | [16] -0.005

FARSB (UniProt Q9NSD9)
inactive: erlotinib -0.004 | [1] 0.019 | [2] -0.007 | [3] -0.01 | [4] -0.02 | [5] 0.039 | [6] -0.021 | [7] -0.004 | [8] 0.011 | IRAK-1-4 Inhibitor I -0.027 | ibrutinib 0.021 | [9] -0.013 | ralimetinib -0.006 | [10] 0.016 | [11] 0.004 | [12] -0.023 | [13] 0.007 | [14] 0.033 | [15] 0.008 | [16] 0.03

FAU (UniProt E9PR30)
inactive: erlotinib -0.026 | [1] -1.8 | [2] -0.059 | [3] -0.048 | [4] 0.016 | [5] -0.016 | [6] 0 | [7] 0.011 | [8] -0.021 | IRAK-1-4 Inhibitor I 0.053 | ibrutinib -0.018 | [9] 0.012 | ralimetinib -0.01 | [10] -0.018 | [11] -0.122 | [12] -0.034 | [13] -0.015 | [14] 0.029 | [15] -0.003 | [16] 0.027

GIGYF2 (UniProt Q6Y7W6)
UniProt Q6Y7W6, sequence (Q6Y7W6 whole entry, looked up): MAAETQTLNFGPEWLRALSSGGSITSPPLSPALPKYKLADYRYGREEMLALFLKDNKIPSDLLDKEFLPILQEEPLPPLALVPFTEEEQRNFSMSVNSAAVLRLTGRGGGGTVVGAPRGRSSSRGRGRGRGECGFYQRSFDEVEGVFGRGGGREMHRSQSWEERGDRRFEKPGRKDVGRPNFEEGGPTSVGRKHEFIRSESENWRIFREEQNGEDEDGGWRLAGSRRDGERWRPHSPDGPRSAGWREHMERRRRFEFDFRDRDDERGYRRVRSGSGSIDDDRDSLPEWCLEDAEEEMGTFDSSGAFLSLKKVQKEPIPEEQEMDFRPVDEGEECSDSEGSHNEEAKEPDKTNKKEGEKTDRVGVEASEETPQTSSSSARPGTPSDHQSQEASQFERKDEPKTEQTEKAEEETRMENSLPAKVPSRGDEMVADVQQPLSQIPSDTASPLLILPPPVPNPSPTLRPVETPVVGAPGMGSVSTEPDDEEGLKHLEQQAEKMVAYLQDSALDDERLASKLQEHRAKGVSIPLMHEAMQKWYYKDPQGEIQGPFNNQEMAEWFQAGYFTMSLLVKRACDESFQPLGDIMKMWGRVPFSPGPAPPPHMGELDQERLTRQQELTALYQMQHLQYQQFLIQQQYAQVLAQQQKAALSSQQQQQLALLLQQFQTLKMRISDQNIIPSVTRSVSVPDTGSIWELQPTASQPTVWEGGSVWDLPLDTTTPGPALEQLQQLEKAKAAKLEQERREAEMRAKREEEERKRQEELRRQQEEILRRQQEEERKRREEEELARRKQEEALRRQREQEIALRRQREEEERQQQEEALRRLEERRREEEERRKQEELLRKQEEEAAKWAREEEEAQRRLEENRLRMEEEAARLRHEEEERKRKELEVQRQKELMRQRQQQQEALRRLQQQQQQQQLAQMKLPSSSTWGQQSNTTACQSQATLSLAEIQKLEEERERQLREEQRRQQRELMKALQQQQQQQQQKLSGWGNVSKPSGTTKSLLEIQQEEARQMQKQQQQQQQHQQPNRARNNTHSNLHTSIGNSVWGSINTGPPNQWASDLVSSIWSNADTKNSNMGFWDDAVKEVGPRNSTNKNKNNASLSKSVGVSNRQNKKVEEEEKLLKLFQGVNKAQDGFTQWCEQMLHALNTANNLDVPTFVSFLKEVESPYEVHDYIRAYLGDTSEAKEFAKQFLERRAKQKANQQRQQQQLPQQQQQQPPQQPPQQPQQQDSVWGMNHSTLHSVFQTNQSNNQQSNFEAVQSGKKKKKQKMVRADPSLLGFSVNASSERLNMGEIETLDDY
inactive: erlotinib -0.011 | [1] -0.033 | [2] -0.024 | [3] -0.016 | [4] 0.018 | [5] 0.005 | [6] -0.005 | [7] 0.006 | [8] -0.005 | IRAK-1-4 Inhibitor I 0.002 | ibrutinib -0.01 | [9] 0.004 | ralimetinib 0.014 | [10] -0.016 | [11] 0.029 | [12] -0.015 | [13] 0.01 | [14] 0.007 | [15] -0.006 | [16] 0.023

DTWD1 (UniProt Q8N5C7)
UniProt Q8N5C7, sequence (Q8N5C7 whole entry, looked up): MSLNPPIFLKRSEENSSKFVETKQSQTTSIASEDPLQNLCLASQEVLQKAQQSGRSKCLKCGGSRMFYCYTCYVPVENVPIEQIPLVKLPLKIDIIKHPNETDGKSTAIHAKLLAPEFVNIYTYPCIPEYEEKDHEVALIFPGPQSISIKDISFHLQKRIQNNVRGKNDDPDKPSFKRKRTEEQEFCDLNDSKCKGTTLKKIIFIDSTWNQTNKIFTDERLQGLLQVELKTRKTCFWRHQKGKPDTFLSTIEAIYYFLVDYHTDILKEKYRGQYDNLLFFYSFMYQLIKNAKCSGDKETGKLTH
inactive: erlotinib 0.01 | [1] 0.082 | [2] -0.039 | [3] -0.004 | [4] -0.048 | [5] -0.025 | [6] 0.039 | [7] 0.01 | [8] 0.047 | IRAK-1-4 Inhibitor I -0.01 | ibrutinib 0.013 | [9] 0.032 | ralimetinib 0.005 | [10] 0.005 | [11] 0.034 | [12] 0.058 | [13] -0.019 | [14] 0 | [15] -0.02 | [16] -0.027

GAA (UniProt P10253)
inactive: erlotinib 0.077 | [1] 0.046 | [2] 0.054 | [3] -0.041 | [4] -0.005 | [5] 0.006 | [6] -0.208 | [7] 0.007 | [8] 0.092 | IRAK-1-4 Inhibitor I 0.025 | ibrutinib 0.013 | [9] -0.011 | ralimetinib 0.054 | [10] -0.133 | [11] 0.009 | [12] 0.142 | [14] 0.028 | [15] 0.036 | [16] -0.084

FCHO1 (UniProt O14526)
UniProt O14526, sequence (O14526 whole entry, looked up): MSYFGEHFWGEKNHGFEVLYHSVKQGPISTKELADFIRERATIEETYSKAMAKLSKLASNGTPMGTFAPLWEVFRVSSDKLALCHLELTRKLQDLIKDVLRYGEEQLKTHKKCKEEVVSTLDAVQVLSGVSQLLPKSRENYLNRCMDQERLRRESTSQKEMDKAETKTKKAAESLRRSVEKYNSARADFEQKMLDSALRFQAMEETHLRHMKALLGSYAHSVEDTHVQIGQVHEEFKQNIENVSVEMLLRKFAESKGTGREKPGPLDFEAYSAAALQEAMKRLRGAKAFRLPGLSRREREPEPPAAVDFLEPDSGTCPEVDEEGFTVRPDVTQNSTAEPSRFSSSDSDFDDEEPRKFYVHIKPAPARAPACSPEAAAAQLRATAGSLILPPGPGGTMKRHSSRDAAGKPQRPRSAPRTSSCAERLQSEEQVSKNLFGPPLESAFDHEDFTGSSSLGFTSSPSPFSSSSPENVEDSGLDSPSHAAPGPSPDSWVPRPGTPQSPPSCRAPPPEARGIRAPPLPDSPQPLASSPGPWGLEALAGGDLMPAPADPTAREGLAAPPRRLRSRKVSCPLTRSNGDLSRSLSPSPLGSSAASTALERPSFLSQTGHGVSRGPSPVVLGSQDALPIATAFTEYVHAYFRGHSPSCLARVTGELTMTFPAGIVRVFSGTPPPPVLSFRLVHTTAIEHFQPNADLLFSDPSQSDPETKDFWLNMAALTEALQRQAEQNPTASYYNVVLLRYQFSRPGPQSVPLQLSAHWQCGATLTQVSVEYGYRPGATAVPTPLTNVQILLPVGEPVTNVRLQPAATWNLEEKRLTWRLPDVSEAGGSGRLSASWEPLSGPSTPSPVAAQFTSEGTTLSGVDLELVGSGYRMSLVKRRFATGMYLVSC
inactive: erlotinib 0.062 | [1] 0.034 | [2] 0.045 | [3] -0.055 | [4] 0.024 | [5] 0.065 | [6] -0.064 | [7] -0.044 | [8] -0.022 | IRAK-1-4 Inhibitor I -0.021 | ibrutinib -0.053 | [9] 0.022 | ralimetinib 0.018 | [10] 0.014 | [11] 0.013 | [12] 0.031 | [13] 0.018 | [14] 0.002 | [15] 0.004 | [16] 0.041
